# Bioassay records from PubChem.
# Only some compounds are listed: those with a hit (about 6.5% of all), similar ones and a draw of the others.
# Vaccinia mCherry: inhibitors of vaccinia virus infection (mCherry reporter signal); Potency, µM (highest dose often 36.5 µM), for inactives: at the highest dose activity change, negative = inhibition, actives largely listed as inhibitors; 310,000 compounds, 0.63% hits; AID 720579; Vaccinia virus mCherry reporter infection, fluorescence; calls by dose curve; tested in A549 cells; note: potency is the fitted concentration of half-maximal effect; nearly all actives have a fitted effect of over 35% in size
# HCMV inh: human cytomegalovirus inhibition; HFF cells, HCMV-luciferase reporter, 72 h; stronger effect = lower value; activity change, negative = inhibition, % at 57.5 µM; 410,000 compounds, 4.5% hits; in the data active = activity change below about -60%; inconclusive = no clear call, values can overlap the other calls; inactive = above about -39%
#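 Two compound doses tested in HFFs infected with HCMV-luciferase, MOI 1 PFU/cell, 72 h at 37C. Lysate luminescence read with OneGlo; data normalized against buffer-only and 10uM Salinomycin inhibitor controls.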
# MARV entry inh: blocks Marburg virus binding to or entry into cells. 300,000 compounds, 1.8% hits. Potency, µM (top dose mostly 37.8 µM), inactives show top-dose activity change, negative = inhibition, actives largely listed as inhibitors. Marburg virus pseudotyped entry inhibition, cell reporter; calls by dose curve; tested in HEK293 cells; note: potency is the fitted concentration of half-maximal effect
# VACV Venus inh: vaccinia inhibition (Venus reporter) | Vaccinia virus Venus reporter expression, fluorescence | 330,000 compounds, 0.46% hits | Potency, µM (top dose mostly 36.5 µM), for inactives: at the highest dose activity change, negative = inhibition, usual class: inhibitors; calls by dose curve; tested in A549 cells; note: potency is the fitted concentration of half-maximal effect; nearly all actives have a fitted effect of over 30% in size
# FMDV inh: foot and mouth disease virus antiviral activity; 410,000 compounds, 1.2% hits; Potency, µM (series often up to 57.9 µM), for inactives: top-dose activity change, negative = inhibition, actives largely listed as inhibitors; FMDV antiviral cell-based qHTS; AID 1159524; calls by dose curve; tested in HEK293T cells; note: read-out not given here; potency is the fitted concentration of half-maximal effect; nearly all actives have a fitted effect of over 45% in size
# LASV entry inh: Lassa virus entry inhibition. Lassa virus pseudotype entry inhibition, cell reporter. Potency, µM (doses to about 37.9 µM), without a hit: top-dose activity change, negative = inhibition, most hits filed as inhibitors. 300,000 compounds, 1.2% hits. AID 540256; calls by dose curve; tested in HEK293 cells; note: potency is the fitted concentration of half-maximal effect; nearly all actives have a fitted effect of over 50% in size
# Numbers without * were called inactive; i = inactive; ? = inconclusive; / = not tested or not shown; [ ] = remark or other dose. % is set by controls: 0 for no effect and ±100 for the full control effect.
SMILES,Vaccinia mCherry,HCMV inh,MARV entry inh,VACV Venus inh,FMDV inh,LASV entry inh
CCN1/C(=C/c2ccc3cccc(C)c3[n+]2CC)Sc2ccccc21,/,-104*,2.6µM*,/,7.9µM*,6.5µM*
Cc1ccc(NC(=O)c2cc([N+](=O)[O-])ccc2N2CCOCC2)cc1C,-17%,?,7.1µM*,-13%,2%,-14%[46.1 µM]
Cc1nn2c(N3CCN(C(=O)c4ccco4)CC3)cc(C(C)(C)C)nc2c1-c1ccccc1,/,-64*,-8%,10µM*,14µM*,3%
COc1ccc(Cl)cc1NC(=O)c1cc(C)nn1-c1ccccc1,i,-27,-3%[46.1 µM],-9%,20%,-10%[46.1 µM]
CN(Cc1nc2ccccc2c(=O)[nH]1)C(=O)c1ccc(S(=O)(=O)N(C)C)cc1,/,-13,4%,/,-11%,12%
CCOc1cc(CNCCO)ccc1OCC(=O)NC(C)(C)C,-12%,-17,5%[46.1 µM],2%,-15%,17%
COc1cccc(C(=O)C2CCCN(Cc3ccccn3)C2)c1 (stereo not given),-9%,46,-26%[46.1 µM],-4%,-18%,-4%
COc1cc(C)ccc1Oc1ccc2c(-c3ccccc3)noc2n1,/,-20,/,/,/,/
CCOC(=O)c1c(S(=O)(=O)NCC(=O)N2CCN(c3cccc(Cl)c3)CC2)c(C)n(C)c1C,-20%,-21,/,-24%,-18%,-16%[46.1 µM]
CCOC(=O)Cn1nc(C)c(NC(=O)COc2ccc(Cl)cc2C)c1C,-6%,-38,-21%[46.1 µM],-2%,?,-7%[46.1 µM]
Cc1cnc(NC(=O)c2nn(C)cc2[N+](=O)[O-])s1,-19%,-99*,2%[46.1 µM],-29%,-13%,2%[46.1 µM]
CCN(CCCNC(=O)CSc1cc(=O)n(CC)c2ccccc12)c1ccccc1,-15%,1,?,-8%,-27%,-16%[46.1 µM]
CCc1ccc(NC(=O)C2CCCN(S(=O)(=O)c3ccc4c(c3)CC(C)N4C(C)=O)C2)cc1 (stereo not given),?,-30,/,?,-2%,/
Cc1cccc(C)c1NC(=O)c1cc(S(=O)(=O)N2CCc3ccccc32)cn1C,i,25,/,-22%,-5%,/
CCc1ccccc1-n1c(N)c(C(=O)OC)c2nc3ccccc3nc21,4%,8,?,2%,-12%,-16%[46.1 µM]
COC(=O)[C@@H]1CC[C@H](C)[C@@H](c2ccc(C)cc2)N1C(=O)c1ccc(C=NOC[C@H]2O[C@H](c3ccccc3)C=C[C@H]2Oc2ccc(OC)cc2)cc1,/,/,-7%[14.2 µM],/,/,/
CCOC(=O)N1CCC(NC(=O)c2ccc3c(c2)sc2nc(-c4ccccc4)cn23)CC1,?,/,11µM*,?,?,?
COc1cccc(Nc2c3c(nc4c(-c5ccccc5)c(C)nn24)CCC3)c1,-6%,-63*,?,-23%,?,?
CCc1c(C)nc(N)nc1N1N=C1SCC(=O)OC,-3%,-61*,9%[46.1 µM],3%,6%,11%
CCN1CCN(C(c2cccs2)C(C)NC(=O)CC(C)C)CC1 (stereo not given),i,26,-22%,0%,-5%,13%
CC(C)C(=O)Nc1cccc(S(=O)(=O)c2cccc(NC(=O)C(C)C)c2)c1,/,-25,?,?,0%,0.63µM*
COc1cccc(-c2cnc3c(NC=O)cc(-c4ccc(OC)cc4OC)cn23)c1,?,-92*,/,?,?,/
CN(Cc1nccn1C)C(=O)c1cc(COc2ccc3ncccc3c2)on1,?,-31,?,-4%,?,-16%[46.1 µM]
CCSc1ccc(-c2nn(-c3ccccc3)cc2/C=C(/C#N)C(=O)NC)cc1,i,2,8%,-23%,-18%,-10%
O=C(Cn1cc[n+](Cc2ccccc2)c1)c1ccc([N+](=O)[O-])cc1,?,?,?,-14%,-30%,?
SMILES,Vaccinia mCherry,HCMV inh,MARV entry inh,VACV Venus inh,FMDV inh,LASV entry inh
CN(C)NC(=S)Nc1cccc(C(F)(F)F)c1,-3%,9,19%[46.1 µM],-11%,-19%,3%
O=C(COC(=O)CCN1C(=O)/C(=C\C=C\c2ccccc2)SC1=S)Nc1ccc(Br)cc1,-26%,-74*,?,-1%,?,-26%[46.1 µM]
COc1cc(OC)cc(C(=O)N[C@H](C(=O)N2CCc3ccccc32)C(C)C)c1,-26%,-19,?,-17%,-10%,-18%
CCc1cccc(NC(=O)c2ccc(CNS(=O)(=O)c3ccc4c(c3)C(C)(C)C(=O)N4C)cc2)c1,-17%,?,/,-18%,22µM*,?
Cc1ccc(S(=O)(=O)Nc2ccc(O)c3ccccc23)c(C)c1,-20%,?,?,-16%,-12%,-6%
COc1cc(C(=O)NCCc2c[nH]c3ccccc23)ccc1OCc1c(C)noc1C,-26%,48,-26%[46.1 µM],-20%,?,7.9µM*
CCCCCn1c(=O)c(C(=O)Nc2ccccn2)c(O)c2ccccc21,/,-98*,/,/,-17%,/
COc1cc2nc(N3CCCCC3)nc(NC(C)C)c2cc1OC,-19%,/,/,?,/,/
C=CCN(c1ccccc1)S(=O)(=O)c1cccc(C(=O)Nc2cc(C)ccn2)c1,-8%,?,8.9µM*,6%,16%,18µM*
COc1cc(OC)c(OC)cc1CN1CCCC(n2cc(C(=O)N3CCCCC3)nn2)C1 (stereo not given),-21%,/,/,-4%,-6%,/
Cn1cc(S(=O)(=O)N2CCc3ccccc32)cc1C(=O)Nc1ccc(Cl)cc1,-21%,-12,/,?,28µM*,/
CCCN(C(=O)c1cc(S(=O)(=O)N2CCc3ccccc32)cn1C)c1ccc(OCC)cc1,-14%,-75*,/,-12%,-8%,17%[46.1 µM]
Cc1ccc(C2=NN(C(=O)CCl)C(c3ccco3)C2)o1 (stereo not given),-29%,-100*,?,-6%,?,14%
Cc1ccc(C(C#N)c2ccc(C(=O)c3ccc(F)cc3)cc2)cc1 (stereo not given),-15%[1.46 µM],-78*,?,?,-22%,10µM*
Cc1ccc(S(=O)(=O)c2ccc([N+](=O)[O-])cn2)cc1,?,-95*,4µM*,-26%,25µM*,?
O=C(Nc1cc2ccccc2oc1=O)c1ccccc1,3%,-39,1.3µM*,0%,-81%,2.5µM*
O=c1oc2ccc(Cl)cc2cc1-c1nnc(Nc2cccc(C(F)(F)F)c2)s1,3%,-64*,-1%,-5%,-17%,11%
Cc1ccc(-c2nc(NC(=O)c3nn(C)cc3[N+](=O)[O-])sc2C)cc1C,10µM*,-107*,?,13µM*,13µM*,4µM*
